Bioassay records (PubChem BioAssay)
Most compounds without a hit are left out; they make up all but 18% or so of the library.
TDP1 cell noCPT: qHTS for Inhibitors of human tyrosyl-DNA phosphodiesterase 1 (TDP1): qHTS in cells in absence of CPT. 420,000 compounds, 15% hits. DT40 Tdp1-/- hTDP1 cells, no CPT, ATP luminescence, 48 h. AID 686978, 2013. Potency, µM (top dose mostly 46.2 µM), inactives show top-dose activity change, negative = growth inhibition, most hits filed as inhibitors; also: potency is read from the fitted curve at half-maximal effect; % is scaled to controls: 0 for no effect and ±100 for the full control effect; nearly all actives have a fitted effect of over 55% in size
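Seeded 400 DT40-hTDP1 cells/well (vehicle DMSO, no 20 nM CPT); pinned compounds; ≥48 hr at 37 °C; CellTiter-Glo luminescence as viability measure.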
TGFb inhibitor: TGF-b pathway inhibition. HepG2 CAGA-GFP TGF-b/SMAD3 reporter, GFP fluorescence, 18 h; TGF-beta stimulated, 500 pg/mL final. Potency, µM (highest dose often 46.1 µM), for inactives: top-dose activity, negative = inhibition, most hits filed as inhibitors. AID 588855. 410,000 compounds, 1.2% hits; also: potency is read from the fitted curve at half-maximal effect; % is scaled to controls: 0 for no effect and ±100 for the full control effect; nearly all actives have a fitted effect of over 65% in size
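Per well, imaged GFP fluorescence of HEPG2 CAGA-GFP cells gives the signal; cells get compound, then TGF-beta (500 pg/mL final), 18 h at 37 degrees C; %Activity versus -TGF-beta and +DMSO controls.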
IL1B secr inh: inhibitors of inflammasome signaling (IL-1 beta secretion); THP-1 LPS/ATP IL-1B secretion, AlphaLISA, 16 h; hits give low values; activity change, % at 57.5 µM; 360,000 compounds, 4.7% hits; AID 743279; in the data active = activity change below about -50%; inconclusive = mostly about -30% to -49%; also: % is scaled to controls: 0 for no effect and ±100 for the full control effect
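THP-1 cells pretreated 1 hr with compounds (up to 57.5 uM final), then stimulated with LPS (250 ng/mL final) plus ATP (1.25 mM final); secreted IL-1B measured by AlphaLISA after 16 hr, decreased signal indicating inhibition.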
HepG2 viability: counter-screen for TGF-b inhibitors: cytotoxicity in HepG2 cells; 410,000 compounds, 0.76% hits; Potency, µM (top dose mostly 46.1 µM), for the others: at the top dose activity change, negative = cytotoxicity, actives largely listed as cytotoxic; AID 588856; HepG2 CAGA-GFP viability, ATP luminescence, 18 h; also: potency is read from the fitted curve at half-maximal effect
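HepG2 CAGA-GFP cells (1000/well, DMEM with 1% FBS) received compound, then TGF-beta at 500 pg/mL final, and were incubated 18 hours at 37 degrees C. Viability was read by CellTiter-Glo luminescence. Media-only wells were set as complete cell-killing and DMSO as no toxicity.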
TDP1 block: blocks human tyrosyl-DNA phosphodiesterase 1. recombinant TDP1, AlphaScreen DNA substrate cleavage. 350,000 compounds, 0.28% hits. Potency, µM (doses to about 130 µM), inactives show top-dose activity change, negative = inhibition, most hits filed as inhibitors; also: potency is read from the fitted curve at half-maximal effect; % is scaled to controls: 0 for no effect and ±100 for the full control effect; nearly all actives have a fitted effect of over 40% in size
Target sequence (Q9NUW8 whole entry, looked up): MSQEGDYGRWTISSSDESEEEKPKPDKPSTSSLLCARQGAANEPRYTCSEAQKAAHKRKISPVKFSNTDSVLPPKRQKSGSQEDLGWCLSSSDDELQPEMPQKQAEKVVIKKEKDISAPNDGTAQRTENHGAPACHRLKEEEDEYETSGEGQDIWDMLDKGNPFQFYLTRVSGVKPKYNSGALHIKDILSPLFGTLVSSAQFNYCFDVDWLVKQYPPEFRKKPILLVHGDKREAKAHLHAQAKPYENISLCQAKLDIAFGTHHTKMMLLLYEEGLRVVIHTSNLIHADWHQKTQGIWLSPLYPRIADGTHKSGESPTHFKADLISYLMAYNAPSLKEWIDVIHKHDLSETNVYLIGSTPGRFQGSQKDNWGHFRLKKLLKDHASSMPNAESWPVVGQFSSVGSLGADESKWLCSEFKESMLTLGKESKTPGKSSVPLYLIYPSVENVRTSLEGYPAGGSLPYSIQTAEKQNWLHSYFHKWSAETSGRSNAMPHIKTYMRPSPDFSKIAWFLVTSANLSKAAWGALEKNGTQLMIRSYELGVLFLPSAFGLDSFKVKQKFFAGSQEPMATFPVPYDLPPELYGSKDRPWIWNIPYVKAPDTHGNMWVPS
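E. coli-derived human Tdp1, 1 nM final. Cpd preinc 15 min RT; substrate 15 nM final, 5 min RT; AS bead mix 10 ug/ml final, 10 min RT. Signal loss = tyrosine-FITC cleavage. No-enzyme wells = max signal.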
TDP1 cell CPT: growth inhibition of DT40 Tdp1-/-;hTDP1 cells with camptothecin (screen for TDP1 inhibitors) | chicken DT40 Tdp1-/-;hTDP1 cells + 20 nM CPT, ATP luminescence, 48 h | Potency, µM (top dose mostly 46.2 µM), inactives show at the highest dose activity change, negative = growth inhibition, actives largely listed as inhibitors | 420,000 compounds, 12% hits | AID 686979; also: potency is read from the fitted curve at half-maximal effect; % is scaled to controls: 0 for no effect and ±100 for the full control effect; nearly all actives have a fitted effect of over 55% in size
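Chicken DT40 Tdp1-/- cells complemented with human TDP1, 400 cells/well, exposed to compounds plus 20 nM camptothecin for at least 48 h at 37 C; viability read as ATP content by CellTiter-Glo luminescence.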
Active calls of the source: *; ? = inconclusive; / = no result given; [ ] = dose if it differs, or a comment. Unless noted, calls follow the shape of the dose curve; as a rule, active = well fitted curve in the direction sought with a large enough effect; inconclusive = small, poorly fitted or top-dose-only effect, or another doubt; inactive = no such curve, though single readings can be large; an effect the other way counts as inactive or inconclusive.

SMILES | TDP1 cell noCPT | TGFb inhibitor | IL1B secr inh | HepG2 viability | TDP1 block | TDP1 cell CPT
COc1ccc(Oc2cnn(-c3ccccc3)c(=O)c2Br)cc1 | ? | -10% | -63* | -27% | -3% | ?
COc1ccc(-c2nc3nc(N)nn3cc2C)cc1F | 0% | 22% | 0 | -6% | -3% | -19%
COC(=O)c1c(-c2ccc(SC)cc2)sc2ccccc12 | ? | -26% | 18 | -24% | ? | -4%
CCNc1cccc(S(=O)(=O)N2CCN(S(=O)(=O)c3ccc4c(c3)OCCO4)CC2)c1 | / | / | / | / | -5% | /
CCOC(=O)[C@H]1[C@H]2COc3ccccc3[C@@H]2N2C(=O)c3cc(Cl)ccc3NC(=O)[C@@]12C | ? | -13% | ? | -2% | 0% | ?
COc1ccc2[nH]cc(CCNc3ncncc3-c3ccoc3)c2c1 | 7.3µM* | / | / | / | / | 4.6µM*
CN(C)c1ccc(C=c2c3cc([N+](=O)[O-])ccc3n3c2cc(-c2ccccc2)[n+]3C)cc1 | 2.6µM* | ? | -115* | -73% | / | 2.9µM*
CCOC(=O)C1CCCN(CC(=O)c2c[nH]c3ccc(C)cc23)C1 (stereo unspecified) | ? | ? | 22 | -20% | 2% | ?
COc1cccc(CNC(=O)CC(NC(=O)c2ccccc2)c2ccccc2)c1 (stereo unspecified) | -16% | -7% | -9 | 2% | 1% | ?
CCN(CC)S(=O)(=O)c1ccc(Cc2ncc(C(F)(F)F)cc2Cl)s1 | 21µM* | ? | -58* | -11% | -7% | ?
CN1CCN(C(=O)c2cccc3c(-c4ccc(F)c(F)c4)coc23)CC1 | ? | 29% | -3 | -27% | / | ?
CCC(=O)N/C(N)=N/c1nc(C)c2cc(OC)ccc2n1 | 12µM* | ? | -66* | 3% | 2% | 13µM*
Cc1ccc(S[C@@H](CCN2CC[C@H](C(C)(C)C)CCC2=O)c2ccccc2)cc1 | ? | ? | -7 | 13µM* | / | ?
CC(C)Cn1c(=O)c2ccccc2n2c(CCC(=O)N3CCN(c4ccccc4)CC3)nnc12 | 16µM* | -28% | / | 4% | 5% | ?
CC(=O)N1CCN(c2ccc(NC(=O)c3cccc(OCc4ccccc4)c3)cc2)CC1 | ? | ? | 40 | 0% | 0% | ?
CCOCCCNC(=S)N(CCN(C)C)Cc1cc2cc3c(cc2[nH]c1=O)OCCO3 | ? | 16% | 5 | 32% | / | -23%
O=C(Cc1ccccc1[N+](=O)[O-])NCCSCc1c(F)cccc1Cl | ? | -10% | 19 | -3% | 7% | -25%
COc1ccc(CN(C)CC(=O)Nc2ccc(Cl)cc2C(F)(F)F)c(OC)c1 | 16µM* | -11% | -13 | -15% | -8% | 21µM*
Cc1cccc(NC(=O)c2cc([N+](=O)[O-])ccc2Cl)c1O | ? | 23% | -50* | 3% | 5% | ?
CCOc1cc(N2CCOCC2)c(OCC)cc1NC(=O)c1ccc(S(=O)(=O)N(C)C)cc1 | ? | 3% | -14 | -8% | 2% | ?
CC(C)OC(=O)CC12CN(C)CC(CC(=O)OC(C)C)(CN(C)C1)C2=O | -6% | 4% | 1 | -7% | 2% | -3%
CCN(C[C@H]1N[C@@](Cc2ccccc2)(C(=O)OC)[C@H]2C(=O)N(Cc3ccccc3)C(=O)[C@@H]12)S(=O)(=O)c1ccccc1 | 23µM* | -8% | -13 | 0% | 0% | ?
N#C/C(=C(/O)c1ccc([N+](=O)[O-])o1)c1nc2ccccc2[nH]1 | 18µM* | ? | 0 | -33% | 2% | 12µM*
COC(=O)c1ccccc1NC(=O)c1cc2c(-c3ccc(OC)c(OC)c3)nn(C)c2s1 | -18% | -3% | / | 4% | / | -12%
Cc1ccc(CN(C)CC(=O)Nc2ccc3c(c2)CCC3)cc1 | ? | 1% | -66* | 0% | 0% | -5%
SMILES | TDP1 cell noCPT | TGFb inhibitor | IL1B secr inh | HepG2 viability | TDP1 block | TDP1 cell CPT
COc1ccc(-c2csc(/C(C#N)=C\c3ccc(OC)c([N+](=O)[O-])c3)n2)cc1 | ? | 14% | 6 | -9% | -1% | ?
O=C(c1ccc(C#CC2(O)CCCCC2)cc1)N1CCN(Cc2ccccc2)CC1 | ? | -6% | -11 | 1% | -1% | ?
CCN1/C(=C\C=C(C(C)=O)C(C)=O)Sc2ccccc21 | ? | 68% | -7 | 9% | 4% | ?
COc1ccc(NC(=O)COC(=O)C2CCN(S(=O)(=O)c3cccs3)CC2)cc1OC | -12% | -1% | 8 | 17% | 0% | 2%
Cc1ccc(Cn2cccc2/C=N/NC(=S)Nc2ccc(C)cc2)cc1 | 6.5µM* | 16% | 68 | -13% | 8% | 4.6µM*
O=C(COc1ccc(Cl)cc1)N1CCN(C(=O)c2cccs2)CC1 | -27% | 12% | -73* | 0% | 0% | -16%
O=C(NCCN1CCOCC1)c1cnn(-c2ncc3c(n2)-c2ccccc2CC3)c1C1CC1 | 23µM* | / | / | / | / | 10%[9.04 µM]
